± gives the standard deviation. Over roughly 6,600 sequences, “pre-steady-state target cleavage rate” has its median near 0.07; the highest 2% begin near 0.72. The list comes from a sample in which the highest values are over-represented; it also holds similar and randomly drawn sequences.
system: MIWI (PIWIL1) piRISC loaded with Kctd7 piRNA (30 nt); assay: pre-steady-state target cleavage rate (min^-1); MIWI and MILI are mouse PIWI proteins and EfPiwi is from a freshwater sponge; tags in brackets are library labels; higher = faster piRNA-guided slicing of the target; conditions: guide: Kctd7 piRNA 5'p-UGUUAAUCUCUCAGAGAAGGUGACAGUGAU; auxiliary factor: 500 nM mouse GTSF1
Description: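 Cleave-'n-Seq: a library of target RNAs (target site embedded in constant flanks, ACAGCATTCCGCGTTAGTGATATCCG... 5' flank; DNA-blocked outside the site) at 0.1 nM was incubated with 1 nM active mouse MILI or MIWI piRISC (synthetic 5'-monophosphorylated piRNA guide) with or without 500 nM mouse GTSF1 at 33 °C for 1 min to 16 h. Uncleaved targets were sequenced and normalised to non-target controls, and the pooled three trials were fitted to a burst-and-steady-state model to give the pre-steady-state cleavage rate (min^-1; k3 is constrained to at most 1e-4). Sequence is the target site only; target names encode pairing extent (gX:gY) and contiguous / 1-mismatch / 2-mismatch / bulge geometry. Fits with R² ≤ 0 are excluded.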

First: UAGUGACAGUCCUUCUCAGAGAGUUUAACA
Second: UAGUGACUCACGAUCUCUGAGAGAUUAACA
The “pre-steady-state target cleavage rate” value of the first is lower: 0.0044 ± 0.0027 for the first, 0.00958 ± 0.0018 for the second.

First: UACACUGUCACCUUCUCUGAGAGAUGUAACA
Second: AACACUCUCACCUUCUCUGAGAGAUUAACA
The “pre-steady-state target cleavage rate” value of the first is lower: 0.386 ± 0.051 for the first, 0.564 ± 0.035 for the second.

First: UACACUGUCACCUUCUCUGAGAGAUUACCA
Second: UACACUGUCACCAUUCUCUGAGAGAUUAACA
The “pre-steady-state target cleavage rate” value of the first is lower: 0.152 ± 0.024 for the first, 0.674 ± 0.035 for the second.

Going from UUCACUGUCACAUUCUCUGAGAGAUUAACA to UUCACUGUCACCUCUCUCUGAGAGAUUAACA, the “pre-steady-state target cleavage rate” value falls from 0.682 ± 0.031 to 0.289 ± 0.022.

Compared with AUCACUGUCACAUUCUCUGAGAGAUUAACA, UAGUCUGUCACCAUUCUCUGAGAGAUUAACA is lower in “pre-steady-state target cleavage rate” value: 0.799 ± 0.035 for the first, 0.601 ± 0.03 for the second.

First: UACACUGUCACAUUCUCUGAGAGAUUAACA
Second: UUCACUGUCACCUCUCUGAGAGAUUAACA
The “pre-steady-state target cleavage rate” value of the first is higher: 0.676 ± 0.036 for the first, 0.501 ± 0.037 for the second.

AUCACUGUCACCAUUCUCUGAGAGAUUAACA and UUCACUGUCACCAUUCUCUGAGAGAUUAACA are within error of each other in “pre-steady-state target cleavage rate” value: 0.741 ± 0.036 for the first, 0.725 ± 0.029 for the second.

UACACUGUCCACCUUCUCUGAGAGAUUAACA and UAGAGUGACACCUUCUCUGAGAGAUUAACA are within error of each other in “pre-steady-state target cleavage rate” value: 0.496 ± 0.038 for the first, 0.55 ± 0.023 for the second.

First: UAGACUUUCACCUUCUCUGAGAGAUUAACA
Second: UAGUGACAGUGUUUCUCUGAGAGAUUAACA
The “pre-steady-state target cleavage rate” value of the first is higher: 0.612 ± 0.033 for the first, 0.00493 ± 0.0019 for the second.

Going from UAGUGUGACACCUUCUCUGAGAGAUUAUGA to UACACUGUCACACUUCUCUGAGAGAUUAACA, the “pre-steady-state target cleavage rate” value rises from 0.0202 ± 0.0074 to 0.544 ± 0.023.

UAGUCUGUCAACUUCUCUGAGAGAUUAACA and AUCACUGUCACUUCUCUGAGAGAUUAACA are within error of each other in “pre-steady-state target cleavage rate” value: 0.593 ± 0.024 for the first, 0.628 ± 0.044 for the second.

Going from UAGACUGUCAACUUCUCUGAGAGAUUAACA to UAGACUGUCAACCUUCUCUGAGAGAUUAACA, the “pre-steady-state target cleavage rate” value falls from 0.726 ± 0.049 to 0.282 ± 0.023.

First: UUCACUGUCAACUUCUCUGAGAGAUUAACA
Second: UACACUGUCAACUUCUCUGAGAGAUUAACA
The “pre-steady-state target cleavage rate” value of the first is lower: 0.668 ± 0.028 for the first, 0.796 ± 0.035 for the second.

First: AUCACUGUCAACUUCUCUGAGAGAUUAACA
Second: UACACUGUCAACCUUCUCUGAGAGAUUAACA
The “pre-steady-state target cleavage rate” value of the first is higher: 0.793 ± 0.045 for the first, 0.193 ± 0.016 for the second.

Going from UUCACUGUCACCUUCUCUGAAGAGAUUAACA to UAGUGACUCACCUUCUGUGAGAGAUUAAGA, the “pre-steady-state target cleavage rate” value rises from 0.019 ± 0.0081 to 0.088 ± 0.02.

Going from “UAGACUGUCACCUUCUCUGAGAGAUUAACC [g2:g27:cont:t1C]” to UAGACUGUCACCUUCUCUGAGAAGAUUAACA, the “pre-steady-state target cleavage rate” value falls from 0.322 ± 0.03 to 0.0399 ± 0.0084.

Going from AAGACUGUCACCUUCUCUGAGAGAUUAAGA to “UAGACUGUCACCUUCUCUGAGAGAUUAACA [g2:g27:cont:t1A]”, the “pre-steady-state target cleavage rate” value rises from 0.238 ± 0.037 to 0.805 ± 0.05.

First: UAGACUGUCACCUUCUCUCUGAGAUUAACA
Second: AAGACUGUCACCUUCUCUGAGAGAUUAACA
The “pre-steady-state target cleavage rate” value of the first is lower: 0.0118 ± 0.0026 for the first, 0.786 ± 0.036 for the second.

First: UAGACUGUCACCUUCUCUGUGAGAUUUUGA
Second: UAGUGACACACCUUCACUGAGAGAAUAACA
The “pre-steady-state target cleavage rate” value of the first is lower: 0.0048 ± 0.0033 for the first, 0.0335 ± 0.0091 for the second.

First: UAGUGAGUCACCUUCACUGAGAGAUUUUGA
Second: UACACUCUCACCUUCACUGAGAGAUUAACA
The “pre-steady-state target cleavage rate” value of the first is lower: 0.0525 ± 0.017 for the first, 0.256 ± 0.02 for the second.

First: UACACUGUCACCUCUCUCUGAGAGAUUAACA
Second: UACACUGUCACCUCCUCUGAGAGAUUAACA
The “pre-steady-state target cleavage rate” value of the first is lower: 0.425 ± 0.029 for the first, 0.731 ± 0.026 for the second.

Going from UAGACUGUCACCUUGCUCUGAGAGAUUAACA to UUCACUGUCACCUCCUCUGAGAGAUUAACA, the “pre-steady-state target cleavage rate” value rises from 0.358 ± 0.049 to 0.639 ± 0.021.

Compared with UAGACUGUCACCUCUCUGAGAGAUUAACA, UAGACUGUCACCUCCUCUGAGAGAUUAACA is higher in “pre-steady-state target cleavage rate” value: 0.321 ± 0.036 for the first, 0.744 ± 0.035 for the second.

Compared with UAGACUGUCACCUGCUCUGAGAGAUUAACA, UAGACUGUCACCUCUCUCUGAGAGAUUAACA is lower in “pre-steady-state target cleavage rate” value: 0.77 ± 0.043 for the first, 0.409 ± 0.044 for the second.

UACACUGUCACCUCUCUGAGAGAUUAACA and UAGACUGUCACCUGUCUCUGAGAGAUUAACA are within error of each other in “pre-steady-state target cleavage rate” value: 0.5 ± 0.035 for the first, 0.561 ± 0.036 for the second.

Compared with AUCACUGUCACCUCUCUCUGAGAGAUUAACA, AUCACUGUCACCUCCUCUGAGAGAUUAACA is higher in “pre-steady-state target cleavage rate” value: 0.515 ± 0.031 for the first, 0.802 ± 0.033 for the second.

UUCACUGUCAGGUUCUCUGAGAGAUUAUGA and UAGUGACUCACCUUCUCUGACACAUUAACA are within error of each other in “pre-steady-state target cleavage rate” value: 0.0127 ± 0.003 for the first, 0.00928 ± 0.0035 for the second.

First: UUCACUGUCACCUUGUCUGAGUGAUUAACA
Second: UAGUCUGUCUCCUUCUGUGAGAGAUUAACA
The “pre-steady-state target cleavage rate” value of the first is lower: 0.0394 ± 0.0054 for the first, 0.536 ± 0.028 for the second.

First: UUCACUGUGACGUUCUCUGAGAGAUUAACA
Second: AUCAGACUCACCUUCUCUGAGAGAUUAAGA
The “pre-steady-state target cleavage rate” value of the first is higher: 0.59 ± 0.026 for the first, 0.159 ± 0.028 for the second.

Compared with AUCACUGUCACCUUCUCUGAGAGUAUUUGA, UUCACUGUCACCUUCUCUGAGAGAAAAUGA is lower in “pre-steady-state target cleavage rate” value: 0.109 ± 0.034 for the first, 0.0429 ± 0.015 for the second.

Compared with UAGUGACUCACCUUCUCUCAGAGAUAAACA, UAGUGACUCACCCUCUCUGAGAGAUUAACA is higher in “pre-steady-state target cleavage rate” value: 0.0156 ± 0.0032 for the first, 0.415 ± 0.045 for the second.

First: AUCUCUGUCACCUUCUCUCAGAGAUUAACA
Second: UAGUGUGUCACCAUCUCUGACAGAUUAACA
The “pre-steady-state target cleavage rate” value of the first is lower: 0.105 ± 0.0088 for the first, 0.222 ± 0.021 for the second.

Going from UAGACUGUCACCUUCUCUGAGAGAUAAUGA to UAGUCUGUCACCUCUCUCUGAGAGAUUAACA, the “pre-steady-state target cleavage rate” value rises from 0.00696 ± 0.0033 to 0.481 ± 0.032.

Compared with UAGUCUGUCACCUCCUCUGAGAGAUUAACA, UAGUCUGUCACCUCUCUGAGAGAUUAACA is lower in “pre-steady-state target cleavage rate” value: 0.726 ± 0.038 for the first, 0.447 ± 0.048 for the second.

First: UAGUGACUCACCUUCUCUGAGAGAUUAACC [g2:g23:cont:t1C]
Second: AUCACUGUCAGGUUCUCUGAGAGAUUAACA
The “pre-steady-state target cleavage rate” value of the first is lower: 0.303 ± 0.032 for the first, 0.653 ± 0.043 for the second.

Reference: the supplement of paper PMC10338343
